These entries were drawn from the full list.
aSyn 5UTR act: Activators via SNCA 5'UTR binding, MLPCN; alpha-synuclein 5'UTR reporter, activators screen; activity score, % (tested at 7.5 µM), hits read low; AID 1814, 2009; actives 7.1% (n = 300,000); in the data active = activity score below about -60%
Of the large screens only hits and unclear results are named; the others gave an inactive call.

COc1ccc(CC(=O)n2nc(-c3ccc(Cl)cc3)nc2NCc2ccco2)cc1	aSyn 5UTR act -105
CNc1ccccc1C(=O)OCC(=O)c1ccc(F)cc1	aSyn 5UTR act -70
Cc1ccc(NC(=O)c2ccc(NCCN)c([N+](=O)[O-])c2)cc1	aSyn 5UTR act -99
CC1CCN(c2c([N+](=O)[O-])nn(-c3ccc4c(c3)OCCO4)[n+]2[O-])CC1	aSyn 5UTR act -97.5
Cc1csc(NC(=O)CSc2nnnn2C)n1	aSyn 5UTR act -68
O=C(Nc1ccc(F)cc1F)N1CCCCCC1	aSyn 5UTR act -86
O=C(Nc1ccc(N2CCOCC2)cc1)c1cc2ccccc2o1	aSyn 5UTR act -109.9
CC(Cc1ccccc1)NC(=O)c1ccc([N+](=O)[O-])cc1 (stereo not drawn)	aSyn 5UTR act -89.8
Cc1nc2ccc(NC(=O)NCCO)cc2s1	aSyn 5UTR act -64
Clc1ccsc1-c1ccc2ccccc2n1	aSyn 5UTR act -113.3
O=c1cc(-c2ccccc2)nc2cc(-c3ccc(F)cc3)[nH]n12	aSyn 5UTR act -109.4
COc1ccccc1-c1nnc2sc(-c3ccc(N(C)C)cc3)nn12	none
Cc1ccc2cc(NC(=O)c3ccc(C(C)(C)C)cc3)ccc2n1	aSyn 5UTR act -63.2
C/C(=N\Nc1nc2c(s1)CCCC2)c1ccccc1	aSyn 5UTR act -178.1
N#Cc1ccc(-c2csc(NC(=O)C3CC3)n2)cc1	aSyn 5UTR act -64.0
CC(C)(C)c1ccc(-c2noc(CCC(N)=O)n2)cc1	none
O=C(COc1ccc(Br)cc1CO)Nc1ccccc1	aSyn 5UTR act -106.6
Cc1nn(C)c(C)c1CNC(=O)Nc1ccc(Cl)cc1	aSyn 5UTR act -88.7
COc1cccc(NC(=O)c2ccco2)c1	aSyn 5UTR act -116
CCCc1ccc(-c2cc(C(=O)NCCc3ccc(S(N)(=O)=O)cc3)c3ccccc3n2)cc1	aSyn 5UTR act -115.4
CC(C)(C)c1ccc(-c2csc(NC(=O)CN3C(=O)NC4(CCCCC4)C3=O)n2)cc1	aSyn 5UTR act -78.7
O=C(Nc1ccccc1)c1ccc2snnc2c1	aSyn 5UTR act -78.8
Cc1cc2oc(C(=O)Nc3nonc3C)c(C)c2cc1Cl	aSyn 5UTR act -88.0
COc1ccc(NC(=O)C(=O)c2cn(CC(=O)N3CCCC3)c3ccccc23)cc1	none
Nc1nc(-c2ccccc2)cc(-c2ccccc2O)n1	aSyn 5UTR act -123
COc1cc(OC)cc(C(=O)NNC(=O)c2ccccn2)c1	none
c1ccc(CCNc2nc(-c3ccccn3)cs2)cc1	aSyn 5UTR act -157.7
COc1cc(SC)ccc1C(=O)Nc1ncc(C)s1	none
CC(C)(C)C(=O)CSc1ncnc2c1cnn2-c1ccccc1	aSyn 5UTR act -162
O=C(Nc1ccc(-c2noc(CCc3ccccc3)n2)cc1)c1ccco1	aSyn 5UTR act -115
CC(/C=N/Nc1nc(C)cc(=O)[nH]1)=C\c1ccccc1	aSyn 5UTR act -67.4
CC(C)c1ccc2oc(-c3cc(N)ccc3O)nc2c1	aSyn 5UTR act -95
CN(C)CCNC(=O)C(=O)Nc1ccc2c(c1)N(S(=O)(=O)c1cccs1)CCC2	aSyn 5UTR act -63
O=C(N/N=C/c1ccccc1Cl)c1ccc(F)cc1	aSyn 5UTR act -189
CCn1ccc(C(=O)Nc2ccccc2SC)n1	aSyn 5UTR act -174.8
COC(=O)c1ccccc1NC1=C/C(=N\S(=O)(=O)c2cccs2)c2ccccc2C1=O	aSyn 5UTR act -91
Cc1oc(-c2ccc(Cl)cc2)cc1C(=O)O	aSyn 5UTR act -83
Cc1cc(C)n(-c2ccc(C(=O)Nc3ccc4c(c3)OCO4)cc2)n1	aSyn 5UTR act -172.6
CC(C)CC(=O)Nc1ccc(-c2cn3cccnc3n2)cc1	aSyn 5UTR act -79.9
COc1ccc(C(=O)NC(=S)Nc2cc(C)ccn2)cc1[N+](=O)[O-]	aSyn 5UTR act -68
O=C(Nc1ccc(F)cc1)Nc1nnc(-c2ccco2)s1	aSyn 5UTR act -100
O=C(Nc1ccc(F)cc1)Nc1ccc2ccccc2n1	aSyn 5UTR act -105.6
COc1ccc(Nc2ccc([N+](=O)[O-])cn2)cc1	aSyn 5UTR act -120
Cc1ccc(OC(=O)c2cccc(S(=O)(=O)N3CCCC3)c2)c(-n2nc3ccccc3n2)c1	aSyn 5UTR act -161.6
N#CC(C#N)=c1ccc2c(c1)NC1(CCCCC1)N=2	aSyn 5UTR act -337.2
CC(=O)c1ccc(-n2c(CCC(=O)O)ccc2-c2cccs2)cc1	aSyn 5UTR act -98.7
Cc1ccc(-c2cc(C(=O)Nc3nn[nH]n3)c3ccccc3n2)cc1	aSyn 5UTR act -69.0
OCCN(CCO)CC(O)COc1ccc(C23CC4CC(CC(C4)C2)C3)cc1 (stereo not drawn)	none
N/C(=N\OC(=O)c1cccc(Br)c1)c1ccccc1	aSyn 5UTR act -305
COc1ccc(Br)cc1C(=O)Nc1cc(C)cc(C)c1	aSyn 5UTR act -62
Cc1cccc2sc(NNC(=O)c3ccc(S(=O)(=O)N4CC(C)CC(C)C4)cc3)nc12 (stereo not drawn)	none
COCCn1c(/C=C/c2ccccc2)nc2ccccc21	aSyn 5UTR act -156.2
CC1CCc2sc(C(=O)NCc3ccccn3)cc2C1 (stereo not drawn)	aSyn 5UTR act -112.2
Cc1ccc(-n2nc3ccc(N)cc3n2)c(C)c1	none
C/C(=N\Nc1nc(C(C)(C)C)cs1)c1ccccc1	aSyn 5UTR act -159.8
C=CCNc1sc(C(=O)c2ccccc2)c(N)c1C#N	none
Nc1ccc(S(=O)(=O)Nc2nccc(/C=C/c3ccccc3F)n2)cc1	aSyn 5UTR act -65
c1ccc2oc(CCc3nc4ccccc4o3)nc2c1	aSyn 5UTR act -99
CCc1ccc(OCC(=O)NC2CCCCC2)c(Br)c1	aSyn 5UTR act -120
CC(=O)c1c(C)[nH]c(C(=O)Nc2nc(-c3ccccc3)c(C)s2)c1C	aSyn 5UTR act -76
NC(=O)Cn1nnc(-c2ccc(NC(=O)c3ccc(F)cc3)cc2)n1	aSyn 5UTR act -73
CCn1ccc(C(=O)Nc2ccc(Cl)cn2)n1	aSyn 5UTR act -136.9
COc1ccc(-n2cc(-c3ccccc3)[nH]c2=S)c(OC)c1	aSyn 5UTR act -75
COc1cc(OC)c2c(c1)O/C(=C\c1ccccc1)C2=O	aSyn 5UTR act -154
COC(=O)Cc1csc(Nc2ccccc2Cl)n1	aSyn 5UTR act -86
N/C(Cc1ccc([N+](=O)[O-])cc1)=N\OC(=O)c1ccccc1F	aSyn 5UTR act -185
CC(=O)c1cccc(NC(=O)c2noc3c2CCc2ccccc2-3)c1	aSyn 5UTR act -168
Brc1csc(/C=N/Nc2nc3ccccc3s2)c1	aSyn 5UTR act -274.6
O=C(NNC(=O)c1ccccc1O)c1ccco1	aSyn 5UTR act -82
c1csc(-c2csc(-c3cccs3)n2)c1	aSyn 5UTR act -104
O=C(Nc1nnc(SCc2ccccc2)s1)c1cc2c(s1)CCCC2	aSyn 5UTR act -80
C/C(=N\NC(=O)c1nn(C)c(C)c1Br)c1ccc(NC(=O)c2ccoc2C)cc1	aSyn 5UTR act -114.7
O=C(NCCc1ccc(Cl)cc1)c1ccc2c(c1)OCO2	aSyn 5UTR act -121
c1ccc(SCc2nc3ccccc3[nH]2)cc1	aSyn 5UTR act -133.0
c1ccc(Oc2cc(-c3ccccc3)ncn2)cc1	aSyn 5UTR act -123.9
Cn1ccnc1SCC(=O)N1CCc2ccccc21	aSyn 5UTR act -68.9
COc1ccc(NC(=O)c2ccc3nc(C)sc3c2)cc1	aSyn 5UTR act -123.7
O=C(COc1ccccc1)Nc1ccc(NC(=O)c2ccco2)cc1	aSyn 5UTR act -65
CC(C)(C)c1csc(N/N=C/c2cccnc2)n1	aSyn 5UTR act -173
CC(C)(C)C(=O)c1sc(Nc2ccccc2)nc1N	aSyn 5UTR act -179.5
Cc1ccc(OCC(=O)Nc2ccon2)c([N+](=O)[O-])c1	aSyn 5UTR act -91
Cc1ccc(-c2cc(C(=O)N3CCCc4ccccc43)no2)cc1	aSyn 5UTR act -150.2
O=C(CSc1ccc(Br)cc1)N1CCOCC1	aSyn 5UTR act -65
CCC(NC(=O)c1ccccc1NC(=O)c1ccc(OC)cc1)C(=O)N1CCCC1 (stereo not drawn)	aSyn 5UTR act -69.3
COc1ccc2c(c1)C(=O)/C(=C/C=C/c1ccccc1)CC2	aSyn 5UTR act -115

Bioassay records (PubChem BioAssay)
